Key:
[1] = molecular target: T1, Ephrin type-A receptor 3 (Homo sapiens) (UniProt P29320); details: at 10 µM
T1 sequence (whole entry): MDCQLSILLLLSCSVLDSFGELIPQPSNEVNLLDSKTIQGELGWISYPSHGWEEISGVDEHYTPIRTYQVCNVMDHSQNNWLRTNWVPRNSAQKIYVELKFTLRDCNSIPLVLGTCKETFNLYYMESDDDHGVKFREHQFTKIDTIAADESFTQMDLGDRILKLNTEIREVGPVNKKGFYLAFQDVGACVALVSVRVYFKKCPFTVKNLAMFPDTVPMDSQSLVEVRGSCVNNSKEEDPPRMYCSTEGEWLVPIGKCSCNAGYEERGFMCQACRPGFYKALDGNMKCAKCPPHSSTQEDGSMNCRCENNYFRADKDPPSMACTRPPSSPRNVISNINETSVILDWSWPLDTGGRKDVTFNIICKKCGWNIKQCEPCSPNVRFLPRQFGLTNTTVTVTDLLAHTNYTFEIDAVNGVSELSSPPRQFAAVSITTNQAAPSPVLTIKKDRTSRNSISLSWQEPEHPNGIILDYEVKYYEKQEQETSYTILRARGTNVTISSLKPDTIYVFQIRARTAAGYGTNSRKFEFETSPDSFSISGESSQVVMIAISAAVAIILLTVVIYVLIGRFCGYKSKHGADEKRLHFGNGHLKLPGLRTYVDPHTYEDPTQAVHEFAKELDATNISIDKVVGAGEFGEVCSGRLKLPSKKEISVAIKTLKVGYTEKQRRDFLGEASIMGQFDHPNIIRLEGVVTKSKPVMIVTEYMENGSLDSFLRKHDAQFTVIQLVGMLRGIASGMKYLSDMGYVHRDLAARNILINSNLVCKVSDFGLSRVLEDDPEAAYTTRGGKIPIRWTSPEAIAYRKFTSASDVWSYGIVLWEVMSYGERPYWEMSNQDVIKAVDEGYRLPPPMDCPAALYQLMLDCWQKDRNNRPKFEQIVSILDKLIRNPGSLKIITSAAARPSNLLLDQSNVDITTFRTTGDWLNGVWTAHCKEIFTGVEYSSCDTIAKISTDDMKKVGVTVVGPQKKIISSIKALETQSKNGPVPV

[2] = molecular target: Ephrin type-A receptor 4 (Homo sapiens) (UniProt P54764); details: at 1 µM
Sequence of Ephrin type-A receptor 4 (Homo sapiens) (P54764 whole entry): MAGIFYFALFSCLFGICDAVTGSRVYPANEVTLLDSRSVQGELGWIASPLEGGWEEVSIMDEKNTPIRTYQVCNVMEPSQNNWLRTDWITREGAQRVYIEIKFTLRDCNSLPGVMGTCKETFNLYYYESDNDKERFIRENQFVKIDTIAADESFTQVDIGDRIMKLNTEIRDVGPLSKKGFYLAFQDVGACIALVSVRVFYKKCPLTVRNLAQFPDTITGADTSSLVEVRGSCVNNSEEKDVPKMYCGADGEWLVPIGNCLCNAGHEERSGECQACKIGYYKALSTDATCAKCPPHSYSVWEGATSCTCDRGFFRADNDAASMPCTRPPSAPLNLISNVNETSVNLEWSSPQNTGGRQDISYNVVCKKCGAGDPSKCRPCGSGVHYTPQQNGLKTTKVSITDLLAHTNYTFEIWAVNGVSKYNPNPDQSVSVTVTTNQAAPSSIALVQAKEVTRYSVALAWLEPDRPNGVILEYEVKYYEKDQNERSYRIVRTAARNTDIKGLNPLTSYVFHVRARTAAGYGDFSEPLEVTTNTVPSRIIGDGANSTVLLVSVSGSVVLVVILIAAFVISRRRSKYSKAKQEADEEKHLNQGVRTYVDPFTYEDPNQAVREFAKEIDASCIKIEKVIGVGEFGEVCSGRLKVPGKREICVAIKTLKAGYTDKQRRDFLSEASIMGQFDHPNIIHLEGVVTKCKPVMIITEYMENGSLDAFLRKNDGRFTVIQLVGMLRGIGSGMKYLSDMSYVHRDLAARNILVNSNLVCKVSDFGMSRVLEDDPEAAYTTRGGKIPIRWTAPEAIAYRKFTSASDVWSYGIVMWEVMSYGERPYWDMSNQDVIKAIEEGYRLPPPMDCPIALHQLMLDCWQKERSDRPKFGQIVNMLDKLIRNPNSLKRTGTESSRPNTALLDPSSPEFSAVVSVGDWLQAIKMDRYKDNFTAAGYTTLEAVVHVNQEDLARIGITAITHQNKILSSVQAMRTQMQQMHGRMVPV

[3] = molecular target: Ephrin type-A receptor 4 (Homo sapiens) (UniProt P54764); details: at 10 µM
[4] = molecular target: Ephrin type-A receptor 5 (Homo sapiens) (UniProt P54756); details: at 1 µM
Sequence of Ephrin type-A receptor 5 (Homo sapiens) (P54756 whole entry): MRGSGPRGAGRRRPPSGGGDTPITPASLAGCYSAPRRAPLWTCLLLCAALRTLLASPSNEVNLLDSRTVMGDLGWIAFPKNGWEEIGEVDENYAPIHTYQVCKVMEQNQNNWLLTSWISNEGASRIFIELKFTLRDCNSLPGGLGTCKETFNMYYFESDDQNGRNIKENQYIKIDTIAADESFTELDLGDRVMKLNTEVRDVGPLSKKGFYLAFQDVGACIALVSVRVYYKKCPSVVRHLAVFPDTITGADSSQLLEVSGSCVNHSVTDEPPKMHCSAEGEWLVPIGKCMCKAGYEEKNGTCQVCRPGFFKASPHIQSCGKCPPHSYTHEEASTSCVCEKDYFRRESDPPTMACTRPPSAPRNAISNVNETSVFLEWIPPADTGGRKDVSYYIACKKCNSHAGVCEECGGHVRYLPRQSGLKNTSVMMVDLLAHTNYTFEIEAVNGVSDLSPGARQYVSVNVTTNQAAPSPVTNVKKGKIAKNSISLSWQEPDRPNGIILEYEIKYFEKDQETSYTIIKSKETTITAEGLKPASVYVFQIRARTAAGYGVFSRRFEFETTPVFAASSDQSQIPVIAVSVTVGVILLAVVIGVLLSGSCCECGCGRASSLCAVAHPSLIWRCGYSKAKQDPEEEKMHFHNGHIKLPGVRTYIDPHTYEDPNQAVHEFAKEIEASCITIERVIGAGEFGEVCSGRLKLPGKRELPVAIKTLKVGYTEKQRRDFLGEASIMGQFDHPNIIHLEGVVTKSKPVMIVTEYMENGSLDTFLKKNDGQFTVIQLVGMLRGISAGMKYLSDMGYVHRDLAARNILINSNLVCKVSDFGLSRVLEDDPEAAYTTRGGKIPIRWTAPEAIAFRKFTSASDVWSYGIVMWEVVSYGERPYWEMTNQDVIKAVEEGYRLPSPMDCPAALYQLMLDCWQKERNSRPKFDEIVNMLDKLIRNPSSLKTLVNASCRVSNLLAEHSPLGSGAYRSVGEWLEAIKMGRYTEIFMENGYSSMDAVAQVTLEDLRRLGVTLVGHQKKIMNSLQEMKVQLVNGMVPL

[5] = molecular target: Ephrin type-A receptor 5 (Homo sapiens) (UniProt P54756); details: at 10 µM
[6] = molecular target: Ephrin type-A receptor 7 (Homo sapiens) (UniProt Q15375); details: at 1 µM
Sequence of Ephrin type-A receptor 7 (Homo sapiens) (Q15375 28-998 limits assumed): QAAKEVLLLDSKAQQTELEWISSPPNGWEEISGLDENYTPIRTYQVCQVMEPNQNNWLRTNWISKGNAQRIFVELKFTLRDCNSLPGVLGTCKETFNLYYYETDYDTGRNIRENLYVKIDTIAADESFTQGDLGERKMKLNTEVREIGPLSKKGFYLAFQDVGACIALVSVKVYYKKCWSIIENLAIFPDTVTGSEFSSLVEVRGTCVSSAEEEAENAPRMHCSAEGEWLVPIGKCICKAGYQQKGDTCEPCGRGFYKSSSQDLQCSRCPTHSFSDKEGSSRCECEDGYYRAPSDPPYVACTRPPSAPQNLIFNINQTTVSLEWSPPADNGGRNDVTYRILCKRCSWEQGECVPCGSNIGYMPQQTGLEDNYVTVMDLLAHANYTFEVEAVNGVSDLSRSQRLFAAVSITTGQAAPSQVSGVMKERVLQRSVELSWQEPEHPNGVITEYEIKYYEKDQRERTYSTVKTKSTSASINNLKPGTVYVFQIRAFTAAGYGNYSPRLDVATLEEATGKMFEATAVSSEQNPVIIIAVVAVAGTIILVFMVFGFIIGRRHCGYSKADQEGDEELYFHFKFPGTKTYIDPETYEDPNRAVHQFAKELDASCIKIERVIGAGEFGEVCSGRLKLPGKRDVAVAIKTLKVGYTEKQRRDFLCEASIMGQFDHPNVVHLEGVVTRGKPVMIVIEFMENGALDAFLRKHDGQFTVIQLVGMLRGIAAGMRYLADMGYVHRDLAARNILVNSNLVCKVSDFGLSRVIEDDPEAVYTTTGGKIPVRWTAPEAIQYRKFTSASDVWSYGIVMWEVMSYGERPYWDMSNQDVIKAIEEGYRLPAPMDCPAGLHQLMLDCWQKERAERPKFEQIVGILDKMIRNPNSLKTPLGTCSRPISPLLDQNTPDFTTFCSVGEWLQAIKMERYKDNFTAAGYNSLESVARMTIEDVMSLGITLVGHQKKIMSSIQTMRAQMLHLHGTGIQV

[7] = molecular target: Ephrin type-A receptor 7 (Homo sapiens) (UniProt Q15375); details: at 10 µM
[8] = molecular target: T2, Ephrin type-A receptor 8 (Homo sapiens) (UniProt P29322); details: at 1 µM
T2 sequence (whole entry): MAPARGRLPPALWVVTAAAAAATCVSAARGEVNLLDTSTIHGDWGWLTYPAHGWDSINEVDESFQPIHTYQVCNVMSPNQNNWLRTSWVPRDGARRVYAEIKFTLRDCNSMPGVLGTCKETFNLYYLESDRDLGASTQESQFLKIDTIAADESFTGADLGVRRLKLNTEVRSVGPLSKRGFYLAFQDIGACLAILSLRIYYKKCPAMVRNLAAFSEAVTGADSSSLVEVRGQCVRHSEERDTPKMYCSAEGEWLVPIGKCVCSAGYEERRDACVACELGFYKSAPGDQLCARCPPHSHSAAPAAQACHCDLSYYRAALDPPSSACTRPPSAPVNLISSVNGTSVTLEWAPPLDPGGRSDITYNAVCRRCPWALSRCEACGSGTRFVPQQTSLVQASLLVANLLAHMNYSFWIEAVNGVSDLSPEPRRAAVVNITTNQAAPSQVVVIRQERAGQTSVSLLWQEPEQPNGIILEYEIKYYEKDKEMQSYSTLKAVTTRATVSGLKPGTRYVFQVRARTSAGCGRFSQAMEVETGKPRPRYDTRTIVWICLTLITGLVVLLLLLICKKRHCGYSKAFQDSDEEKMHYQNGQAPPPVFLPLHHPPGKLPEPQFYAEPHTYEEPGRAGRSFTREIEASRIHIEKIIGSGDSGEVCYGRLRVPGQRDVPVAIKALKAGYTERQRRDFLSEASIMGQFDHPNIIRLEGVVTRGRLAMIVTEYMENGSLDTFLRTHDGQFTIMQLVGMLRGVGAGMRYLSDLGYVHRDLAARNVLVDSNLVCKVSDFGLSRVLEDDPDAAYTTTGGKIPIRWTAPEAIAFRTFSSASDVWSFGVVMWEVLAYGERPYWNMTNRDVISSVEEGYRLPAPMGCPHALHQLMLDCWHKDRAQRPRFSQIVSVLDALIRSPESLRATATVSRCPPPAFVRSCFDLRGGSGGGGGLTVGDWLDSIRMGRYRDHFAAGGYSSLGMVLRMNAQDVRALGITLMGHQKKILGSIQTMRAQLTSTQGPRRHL

[9] = molecular target: T2, Ephrin type-A receptor 8 (Homo sapiens); details: at 10 µM
[10] = molecular target: T3, Ephrin type-B receptor 1 (Homo sapiens) (UniProt P54762); details: at 1 µM
T3 sequence (whole entry): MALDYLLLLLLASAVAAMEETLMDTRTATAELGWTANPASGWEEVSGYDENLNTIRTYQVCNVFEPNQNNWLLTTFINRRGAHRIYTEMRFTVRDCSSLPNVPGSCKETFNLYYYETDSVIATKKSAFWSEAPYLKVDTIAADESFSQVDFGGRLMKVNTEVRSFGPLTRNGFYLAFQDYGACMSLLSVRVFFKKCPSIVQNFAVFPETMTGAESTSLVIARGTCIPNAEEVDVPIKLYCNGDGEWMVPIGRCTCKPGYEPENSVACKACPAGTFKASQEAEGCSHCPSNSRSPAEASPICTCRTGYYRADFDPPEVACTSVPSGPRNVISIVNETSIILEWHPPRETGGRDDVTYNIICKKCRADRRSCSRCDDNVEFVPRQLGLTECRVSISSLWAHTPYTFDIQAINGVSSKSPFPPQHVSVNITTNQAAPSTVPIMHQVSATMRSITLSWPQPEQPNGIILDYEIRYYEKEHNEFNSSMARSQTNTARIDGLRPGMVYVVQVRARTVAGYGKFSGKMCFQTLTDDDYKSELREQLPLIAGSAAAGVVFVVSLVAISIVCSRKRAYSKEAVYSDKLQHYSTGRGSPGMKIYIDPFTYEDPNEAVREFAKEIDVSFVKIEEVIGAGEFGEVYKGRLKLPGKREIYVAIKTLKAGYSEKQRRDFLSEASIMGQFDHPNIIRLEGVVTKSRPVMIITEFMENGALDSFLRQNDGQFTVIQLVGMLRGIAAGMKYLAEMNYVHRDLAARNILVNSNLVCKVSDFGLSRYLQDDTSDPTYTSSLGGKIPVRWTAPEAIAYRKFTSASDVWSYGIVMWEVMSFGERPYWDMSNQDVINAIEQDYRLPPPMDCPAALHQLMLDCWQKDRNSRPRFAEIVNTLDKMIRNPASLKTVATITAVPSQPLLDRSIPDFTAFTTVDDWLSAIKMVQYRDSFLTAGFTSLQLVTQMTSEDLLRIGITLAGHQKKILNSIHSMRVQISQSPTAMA

CCC(=O)Nc1ccc2ncnc(Nc3cccc(Br)c3)c2c1 showed a residual activity [1] of 82%, a residual activity [2] of 106% and a residual activity [3] of 92%. The residual activity [4] was 101%, the residual activity [5] was 99% and the residual activity [6] was 92%. For the same molecule, the residual activity [7] was 76%, the residual activity [8] was 97% and the residual activity [9] was 88%. It also gave a residual activity [10] of 97%.
